# Screens: PubChem, Johns Hopkins Ion Channel Center
# Hits are enriched below; roughly 3.5% of the tested compounds scored in any of these assays.
# ANO1 block = mouse TMEM16A channel inhibition, primary screen | Q8BHY3 | HEK293 TMEM16A/YFP iodide influx fluorescence, ionomycin | normalized B-score (activity score, 25-100; higher = stronger inhibition) at 10 µM | actives 1.2% (n = 310,000);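 active = ratio plate-corrected score three or more library SD toward inhibition, starting fluorescence score within five deviations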;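 note: score derived from kinetic fluorescence span divided by baseline fluorescence per well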
# KCNK9 block = human KCNK9 channel inhibition; Q9NPC2; HEK293 KCNK9, FluxOR thallium flux fluorescence; active compounds read low; B-score at 10 µM; actives 1.2% (n = 310,000); AID 488922;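 active = ratio B-score over 3 SD below the library mean, with starting fluorescence within 5 SD of its mean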;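 note: negative B-score means less thallium flux so channel inhibition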
# ANO1 activ = activators or potentiators of mouse TMEM16A chloride channel; actives 0.3% (n = 340,000); Q8BHY3; AID 623877; B-score at 10 µM; HEK293 TMEM16A/YFP-H148Q/I152L, iodide quench fluorescence; active compounds read low;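 active = fluorescence-ratio B-score plate-corrected deviation score at least 3 library SD below zero, with starting fluorescence score within 5 deviations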;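 note: channel opened by trigger with iodide after compound preincubation; score built on the fluorescence ratio of max minus min over baseline; more negative score means more quench and so TMEM16A activation or potentiation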
# Kir21 inh = blocks the mouse Kir2.1 inward-rectifier potassium channel | P35561 | HEK293-Kir2.1, FluxOR thallium flux fluorescence; active compounds read low | B-score at 10 µM | actives 0.85% (n = 310,000);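 active = fluorescence ratio B-score at or below minus 3 SD of library scores, with starting-brightness B-score within 2 SD, cut at about -4.2 in these data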;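 note: channel flux triggered by added potassium and thallium sulfate stimulus; B-score of peak minus minimum fluorescence over baseline after thallium stimulus; more negative B-score means stronger Kir2.1 block with less thallium influx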
# KCNK3 inh = human KCNK3 channel inhibition, primary screen; actives 0.84% (n = 340,000); B-score at 10 µM; CHO-KCNK3 thallium flux, FluxOR fluorescence; active compounds read low; AID 602410; O14649;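 active = B-score under library mean minus 4 SD, starting fluorescence ratio at most library mean plus 5 SD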;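 note: more negative B-score means stronger inhibition of thallium flux through KCNK3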
# Target sequence (O14649 whole entry, looked up): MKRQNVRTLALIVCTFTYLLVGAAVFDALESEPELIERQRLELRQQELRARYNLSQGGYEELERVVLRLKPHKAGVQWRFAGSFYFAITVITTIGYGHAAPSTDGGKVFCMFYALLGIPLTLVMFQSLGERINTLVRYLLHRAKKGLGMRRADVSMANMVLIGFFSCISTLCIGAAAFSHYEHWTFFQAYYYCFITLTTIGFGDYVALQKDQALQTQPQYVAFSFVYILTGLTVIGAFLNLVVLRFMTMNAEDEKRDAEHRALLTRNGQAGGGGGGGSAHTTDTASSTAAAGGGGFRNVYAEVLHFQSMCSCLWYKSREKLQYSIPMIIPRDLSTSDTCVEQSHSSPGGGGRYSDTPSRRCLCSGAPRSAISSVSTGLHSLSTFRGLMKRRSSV
# KCNK9 inh conf = human KCNK9 inhibitor confirmation | shares compounds with KCNK9 block | HEK293 KCNK9 cells, FluxOR thallium flux fluorescence | inhibition, % at 10 µM | actives 43% (n = 4,900) | AID 492992;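 active = thallium signal inhibited by more than 5 SD of the compound-free buffer control wells, on both duplicate plates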;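 note: 0% = assay buffer control wells without compound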
# Kir2-1 spec = mouse Kir2.1 off-target activity of KCNK9 modulators; shares compounds with KCNK9 block; actives 4% (n = 4,900); Kir2.1 cells, FluxOR thallium flux fluorescence; AID 492993; inhibition, % at 10 µM;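 active = thallium signal drop more than 5 SD beyond the mean of the no-compound control wells, seen in both duplicate plates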;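 note: signal is fluorescence rise after thallium addition divided by baseline fluorescence; plate controls were assay buffer only for no effect and full block by chlorpromazine control for full effect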
# HEK293 Tl ctr = non-induced cell nonspecific activity of KCNK9 modulators. inhibition, % at 10 µM. non-induced KCNK9-HEK293, FluxOR thallium flux. actives 40% (n = 4,900). shares compounds with KCNK9 block;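 active = thallium signal drop beyond 5 SD of the untreated control mean, on both duplicate plates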;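 note: plate controls were buffer only IC0 wells for no effect and SID17386958 at its maximal inhibitory level for full effect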
# Starred values were filed as active, the others as inactive; i = inactive; nt = no result shown.
SMILES,ANO1 block,KCNK9 block,ANO1 activ,Kir21 inh,KCNK3 inh,KCNK9 inh conf,Kir2-1 spec,HEK293 Tl ctr
CSc1nc2c(cc1C#N)C(=O)CC(C)(C)C2,i,i,i,0.06,i,nt,nt,nt
COc1ccccc1CNC(=O)COC(=O)c1ncc(Cl)c(Cl)c1Cl,i,i,i,-0.01,i,nt,nt,nt
O=C(CC1Sc2ccccc2NC1=O)NCc1ccc(Cl)cc1 (configuration not stated),i,i,i,-1.9,i,nt,nt,nt
O=C(CN1CCN(S(=O)(=O)c2ccc(Br)cc2)CC1)N/N=C/c1ccccc1C(=O)O,i,i,i,-0.07,i,nt,nt,nt
O=C(/C=C/c1ccccc1)NCCSCc1ccc(Cl)cc1,i,i,i,-0.18,i,nt,nt,nt
CCN(CC)C(=O)c1ccc(CS(=O)(=O)c2ccc(OC)cc2)o1,i,i,i,-0.17,i,nt,nt,nt
COc1ccc(CNCCS(=O)(=O)NCc2ccccc2)cc1,nt,nt,nt,nt,i,nt,nt,nt
CCOc1ccccc1CNC(=O)CCc1cn(CC)c2ccccc12,i,i,i,-5.9*,i,i,i,i
COc1ccc(-n2nnnc2/C=C/Nc2cc(C(F)(F)F)ccc2OC)cc1,i,-12*,i,1.8,i,34%*,i,43%*
CC1(C)Cc2cccc(OCC(=O)N3CCN(S(=O)(=O)c4ccc(F)cc4)CC3)c2O1,i,i,i,-0.01,i,nt,nt,nt
C[C@@H]1CC=C[C@H]2[C@H]1C(=O)N(Cc1ccccc1)[C@H]2c1ccoc1,i,i,i,-1.2,i,nt,nt,nt
CCN(CCCNC(=O)c1cc2c(-c3cccc(OC)c3)nn(C)c2s1)Cc1ccccc1,i,i,i,-3.9,i,nt,nt,nt
Cc1ccc(C)c(OCc2cc(C(=O)N3CC[C@@H]4CCCC[C@H]4C3)no2)c1,i,i,i,0,i,i,i,24%*
Cc1ccccc1COC(=O)CNC(=O)c1sc2ccccc2c1Cl,i,i,i,0.05,i,i,i,i
O=C(Nc1ccnn1C1CCN(C2CCOCC2)CC1)c1cccc(F)c1,i,i,i,-0.55,i,nt,nt,nt
Cc1ccc(C)c(Oc2cc(NN3CCCCC3)c([N+](=O)[O-])cc2[N+](=O)[O-])c1,i,-11*,i,-1.1,i,32%*,i,i
Cc1cccc(N2CCN(C(=O)C(Cc3ccccc3)n3cccc3)CC2)c1C (configuration not stated),i,-9.8*,i,-1.7,i,49%*,i,36%*
COc1cc(/C=C2\SC(=Nc3ccccc3)N(CCc3c[nH]c4ccccc34)C2=O)ccc1OC(C)C(=O)O (configuration not stated),i,i,i,-0.32,i,nt,nt,nt
COc1ccc(NCc2nc3ccccc3n2CCOc2ccc(C)cc2)cc1,i,-11*,i,-0.86,i,70%*,48%*,52%*
CCOc1ccc(NC(=O)CSc2nnc(C3CC3)n2N)cc1,i,i,i,0.11,i,nt,nt,nt
CCn1c(=O)n(CC)c2cc(N3CCCC3)c(NC(=O)c3ccccc3OC)cc21,i,-9*,i,1.6,i,42%*,i,i
Cc1onc(-c2ccccc2)c1C(=O)N1CCc2ccccc21,i,i,i,1.2,i,nt,nt,nt
O=C(CSc1ccc(Br)c2cccc(Cl)c12)Nc1ccc(S(=O)(=O)Nc2nccs2)cc1,i,i,i,-0.36,i,i,i,i
Cn1cc(S(=O)(=O)N2CCN(c3cccc(Cl)c3)CC2)c(=O)n(C)c1=O,i,i,i,0.54,i,i,i,i
COc1ccc(C(=O)C2CC2c2ccc3c(c2)OCO3)cc1 (configuration not stated),i,i,i,-0.69,i,i,i,30%*
SMILES,ANO1 block,KCNK9 block,ANO1 activ,Kir21 inh,KCNK3 inh,KCNK9 inh conf,Kir2-1 spec,HEK293 Tl ctr
CCC(C)Nc1nc(Cl)nc(N(C#N)CN2C(=O)c3ccccc3S2(=O)=O)n1 (configuration not stated),i,i,i,0.35,i,nt,nt,nt
COc1ccc(/C=C/C(O)=C2/C(=O)N(C)C3(C)CC2c2ccccc2O3)cc1 (configuration not stated),i,-10*,i,0.69,i,41%*,i,30%*
COc1ccc(C(=O)C2CCCN(C(=O)c3noc4c3CCCC4)C2)c(C)c1 (configuration not stated),i,i,i,0.27,i,i,i,i
CCCCn1c(N)c(N(CCC(C)C)C(=O)C2CC(=O)N(c3ccccc3OCC)C2)c(=O)[nH]c1=O (configuration not stated),i,i,i,-1.3,i,nt,nt,nt
CCCCC(=O)Nc1ccc(N2CCN(C(=O)c3ccco3)CC2)cc1,i,i,i,1.5,i,nt,nt,nt
COc1cc(OC)cc(C(=O)N2CCC(N3CCCCCC3)CC2)c1,i,i,i,-2.3,i,nt,nt,nt
Cc1cccc(C)c1NC(=O)CNC(=O)c1ccc2ccccc2n1,nt,nt,i,nt,i,nt,nt,nt
CCOC(=O)N1CCN(C(=O)CSCC(=O)N=c2sc3cc(OC)ccc3n2C)CC1,nt,nt,i,nt,i,nt,nt,nt
O=C(NC(=S)Nc1ccc(N2CCCCC2)c(Cl)c1)c1cccs1,i,i,i,-0.81,i,nt,nt,nt
O=C(COc1ccc2ccccc2c1)N1c2ccccc2Sc2ccccc21,i,-13*,i,-2.1,i,56%*,i,46%*
CC(C)Oc1ccc(C(=O)Nc2ccccc2N2CCCC2)cc1,i,-14*,i,-0.48,i,58%*,i,29%*
O=C(Nc1cscc1S(=O)(=O)c1ccc(Cl)cc1)c1ccccc1Cl,i,i,i,-0.71,i,nt,nt,nt
C[C@@H]1CN([C@@H](C)CO)C(=O)c2cc(NS(C)(=O)=O)ccc2O[C@@H]1CN(C)S(=O)(=O)c1ccccc1,nt,nt,nt,nt,i,nt,nt,nt
O=C(NCCCN1CCOCC1)c1sc2cc([N+](=O)[O-])ccc2c1Cl,i,i,i,-1.9,i,i,i,i
